Measured values as given in PubChem BioAssay AID1456 (Vanderbilt High Throughput Screening Facility, 2008).
Among all 190,000 compounds or so, about 4,100 (2.2%) were called active.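 How the source made its calls: active means thallium flux slope and its plate-corrected score both differing from the plate sample mean at a set confidence after two filtering rounds, in either direction; inactive means the rest.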 The sample as a whole holds a higher share of actives than the screen did.

molecular target: Solute carrier family 12 member 5 (Homo sapiens) (UniProt Q9H2X9); test: KCC2 cotransporter modulators, thallium flux, primary screen, cell-based, HEK293 KCC2, FluoZin-2 fluorescence, MLSMR (AID 1456); conditions: KCC2 cells, thallium flux FluoZin-2 fluorescence; at 10 µM;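 further: slope of fluorescence scaled to starting intensity during 10 to 20 s after thallium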
Sequence (Q9H2X9 whole entry, looked up): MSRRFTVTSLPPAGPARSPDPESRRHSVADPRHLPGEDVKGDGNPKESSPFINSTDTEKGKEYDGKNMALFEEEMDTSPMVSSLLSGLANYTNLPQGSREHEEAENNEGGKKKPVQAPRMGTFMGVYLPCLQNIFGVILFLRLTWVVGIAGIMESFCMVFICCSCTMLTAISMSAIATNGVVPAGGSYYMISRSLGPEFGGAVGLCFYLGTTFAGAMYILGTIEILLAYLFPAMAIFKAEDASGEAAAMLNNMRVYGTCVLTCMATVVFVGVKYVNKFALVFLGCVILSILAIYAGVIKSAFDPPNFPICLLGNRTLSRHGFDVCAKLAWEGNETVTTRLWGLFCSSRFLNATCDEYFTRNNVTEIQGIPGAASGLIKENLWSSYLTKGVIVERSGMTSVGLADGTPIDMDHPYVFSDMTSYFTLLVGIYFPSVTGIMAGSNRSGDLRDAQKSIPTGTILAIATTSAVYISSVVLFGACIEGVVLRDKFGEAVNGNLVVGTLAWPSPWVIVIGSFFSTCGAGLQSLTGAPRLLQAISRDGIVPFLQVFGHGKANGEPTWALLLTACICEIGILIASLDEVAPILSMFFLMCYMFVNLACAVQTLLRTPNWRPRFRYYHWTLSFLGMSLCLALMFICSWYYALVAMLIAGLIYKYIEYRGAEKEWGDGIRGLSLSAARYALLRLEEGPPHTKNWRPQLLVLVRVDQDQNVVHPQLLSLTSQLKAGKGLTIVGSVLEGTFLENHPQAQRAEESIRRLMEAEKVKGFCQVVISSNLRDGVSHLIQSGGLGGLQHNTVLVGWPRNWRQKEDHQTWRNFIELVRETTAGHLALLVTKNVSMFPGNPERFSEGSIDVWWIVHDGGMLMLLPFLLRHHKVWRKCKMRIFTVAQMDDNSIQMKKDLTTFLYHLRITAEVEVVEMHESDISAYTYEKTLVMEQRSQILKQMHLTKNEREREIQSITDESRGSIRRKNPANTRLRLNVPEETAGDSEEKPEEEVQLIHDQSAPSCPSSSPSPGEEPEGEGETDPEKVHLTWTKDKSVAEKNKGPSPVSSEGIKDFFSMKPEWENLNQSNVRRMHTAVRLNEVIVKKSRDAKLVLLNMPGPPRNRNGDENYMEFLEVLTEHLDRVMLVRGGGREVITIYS

SMILES | B-score of Tl+ flux slope (higher = more flux/activation; lower = inhibition)
Cc1cccc(C2C3=C(CCCC3=O)N=C3c4ccccc4C(=O)C32)c1 (stereo not drawn) | 1.41 (inactive)
CN(C)S(=O)(=O)c1cccc(NC(=S)NCc2ccc3c(c2)OCO3)c1 | -0.00969 (inactive)
CC(C)N1C(=O)C2C(C(=O)NC3CCCCC3)C3C=CC2(O3)C1C(=O)NC1CCCC1 (stereo not drawn) | -0.424 (inactive)
CC(=O)c1c(C)[nH]c(=S)c(C#N)c1-c1ccc(F)cc1 | 0.0246 (inactive)
COc1cc2c(cc1OC)C(/C=C/c1ccco1)=NCC2 | -1.64 (inactive)
COc1ccc(NC(=S)Nc2ccccc2Cl)cn1 | 0.811 (inactive)
COc1ccc(Cl)cc1S(=O)(=O)N1CCC(O)(c2ccc(Cl)cc2)CC1 | -0.0293 (inactive)
Cc1cc(F)ccc1NC(=O)C(C)n1c2ccccc2c2nc(=O)cc(C)n21 (stereo not drawn) | -0.013 (inactive)
NNC(=O)c1oc2nc(-c3ccccc3)cc(-c3ccco3)c2c1N | 0.0896 (inactive)
C=CCn1c(=S)[nH]c2nc3c(cc2c1=O)COC(C)(C)C3 | 3.61 (active)
COC(=O)c1sc(NC(=O)c2ccc(OC)cc2OC)nc1C | -0.264 (inactive)
COCCCNC(=O)CSc1nc2ccc(N3CCOCC3)cc2c(=O)n1CCc1ccccc1 | 2.34 (inactive)
COc1ccc(C)cc1S(=O)(=O)NCCc1ccccc1 | 0.198 (inactive)
CS(=O)(=O)c1ccc(Cl)c(NC(=O)Nc2ccccc2)c1 | -0.0556 (inactive)
CCOC(=O)c1cc(C#N)c(N2CCCCC2)nc1-c1ccccc1 | 0.496 (inactive)
O=C(CCc1ccccc1)NNC(=O)c1ccc(Br)cc1 | -1.74 (inactive)
CC1(C)CC(CNCCC(c2ccc(F)cc2)c2ccco2)CCO1 (stereo not drawn) | -2.25 (inactive)
Cc1nn(-c2ccccc2)c2sc(C(=O)N(Cc3ccco3)C(C)C(=O)NC(C)(C)C)cc12 (stereo not drawn) | 8.53 (active)
Cc1cc(Nc2ccc(N3CCOCC3)cc2)c2cccc(C)c2n1 | -2.79 (inactive)
C/C(=N/NC(=O)c1ccc(Br)o1)c1ccc(C)o1 | 2.02 (inactive)
CC(C)(C)OC(=O)NCCCCCC(=O)N/N=C/c1coc2ccccc2c1=O | -2.19 (inactive)
S=C(Nc1ccc(Br)cc1Cl)NC1CCN(Cc2ccccc2)CC1 | -1.46 (inactive)
CCCc1c(C(=O)O)cnn1-c1ccc(Cl)cc1 | -0.00741 (inactive)
Cc1cc(C)cc(C(=O)NCC(=O)OCC(=O)N2CCCCC2)c1 | 1.11 (inactive)
Cc1ccc2cc(/C=N/NC(=O)[C@@H]3CCCN3)c(Cl)nc2c1 | 0.721 (inactive)

SMILES | B-score of Tl+ flux slope (higher = more flux/activation; lower = inhibition)
NCCCCCC(=O)N/N=C/c1ccc2nccnc2c1 | 1.4 (inactive)
CC(C)Cc1ccc(C(C)C(=N)N)cc1 (stereo not drawn) | 0.737 (inactive)
Cc1ccc2c(C)c(C(=O)N3CCC(N4CCC(C(=O)NC5CC5)CC4)CC3)oc2c1 | -1.04 (inactive)
Cc1ccc(C(=O)Nc2nc(N)n(-c3ccccc3)n2)cc1 | 0.00295 (inactive)
CN1CCN(c2ccc(CNS(=O)(=O)c3cccc(F)c3)cc2)CC1 | -0.58 (inactive)
O=C(Nc1cccnc1)c1cc([N+](=O)[O-])ccc1Cl | -0.0312 (inactive)
O=C(CSc1nnc(SCc2ccc(F)cc2)s1)Nc1ccc(C(=O)O)cc1 | -2.12 (inactive)
CCC(O)CNc1nc(-n2nc(C)cc2C)nc2sc3c(c12)CC(C)(C)OC3 (stereo not drawn) | -1.67 (inactive)
O=C(O)c1ccccc1OCc1ccccc1Cl | 0.00686 (inactive)
Cc1cc(C(=O)N/N=C/c2ccc(N3CCOCC3)cc2)c(C)o1 | -0.588 (inactive)
O=C(NCc1cccs1)C1CCN(S(=O)(=O)c2ccc(Cl)cc2)CC1 | -0.17 (inactive)
COC(=O)c1c(-c2cccs2)csc1NC(=O)CSc1ncnc2sc(C)c(C)c12 | 0.971 (inactive)
Cc1cc(C(=O)CSc2nc(N)cc(=O)[nH]2)c(C)n1Cc1ccco1 | -0.287 (inactive)
CCn1c(=S)[nH]c2sc3c(c2c1=O)CCCCC3 | 75.1 (active)
CCN(CC)CCn1cnc2c1c(=O)n(CCOC(=O)c1cc(OC)c(OC)c(OC)c1)c(=O)n2C | -0.175 (inactive)
C/C(=N\NC(=O)c1cccnc1)c1ccc(-n2ccnc2)cc1 | 0.898 (inactive)
CCC(=O)N1c2ccccc2NC2=C(C(=O)CCC2)C1c1ccco1 (stereo not drawn) | 1.12 (inactive)
COc1ccccc1-n1cnc2cc(NS(=O)(=O)c3ccccc3)ccc21 | -3.88 (active)
COCCCn1c(-c2cccs2)nc2nc3ccccc3nc21 | 0.0602 (inactive)
COc1ccc(OCC(=O)NNC(=O)c2ccc(-c3ccccc3)cc2)cc1 | -0.294 (inactive)
COc1cccc2sc(NNC(=O)c3nc4ccccc4s3)nc12 | 92.4 (active)
Cc1ccc(C)c2c1cc(C)c1nnc(SCC(=O)Nc3cccc(C(=O)O)c3)n12 | 4.23 (inactive)
Cc1ccc(/C=C/C(=O)O)cc1S(=O)(=O)N1CCC(Cc2ccccc2)CC1 | -2.01 (inactive)
C=CCn1c(SCc2csc(C)n2)nc2scc(-c3ccc(C)o3)c2c1=O | 0.11 (inactive)
COc1cccc(-c2nnc(NC(=O)c3ccc(S(=O)(=O)N(CC(C)C)CC(C)C)cc3)o2)c1 | 18.6 (active)

SMILES | B-score of Tl+ flux slope (higher = more flux/activation; lower = inhibition)
O=C(Nc1ccncc1)c1cc2ccccc2o1 | 2.22 (inactive)
CN(C)c1ccc(/C=C/C(=O)c2ccc(O)cc2)cc1[N+](=O)[O-] | -1.51 (inactive)
Cc1ccc(S(=O)(=O)N(C)CC(=O)OCC(=O)Nc2ccccc2)cc1 | -1.25 (inactive)
Nc1scc[n+]1Cc1cccc2cccnc12 | -0.326 (inactive)
C=CCn1c(=S)sc2c(=O)[nH]c(C)nc21 | -0.647 (inactive)
CC(=O)N1CCC(N(C(=O)Nc2ccc(Cl)cc2)C(C)C)CC1 | 0.402 (inactive)
CC(C)CNC(=S)NC(=O)c1ccc(Cl)cc1 | 33 (active)
CC(C)c1cc(CN2CCOCC2)cc(C(C)C)c1O | -0.911 (inactive)
CCCC(=O)N1c2ccccc2NC2=C(C(=O)CCC2)C1c1ccc(F)cc1 (stereo not drawn) | 2.84 (active)
Cc1ccc(/C=N/NC(=S)NC2CCCCC2)o1 | 13.3 (active)
COc1cc2nc(Cl)nc(NCCO)c2cc1OC | 0.407 (inactive)
CC(C)(C)NC(=O)NC(=O)COC(=O)Cc1ccc(Cl)cc1Cl | 0.383 (inactive)
COc1ccc(/C=C/C(=O)Nc2ccc(C)cc2)cc1S(=O)(=O)N1CCOCC1 | 0.752 (inactive)
CCCc1nc2c(c(=O)c3ccccc3n2C)c(=O)n1-c1cc(C)cc(C)c1 | -2.43 (inactive)
COc1cc2c(cc1/C=C1/NC(=O)N(c3ccccc3)C1=O)OCO2 | 0.747 (inactive)
Cc1ccc(N2C(=O)C(CC(=O)Nc3cccc(F)c3)N(CCc3ccncc3)C2=O)cc1 (stereo not drawn) | 1.48 (inactive)
COc1ccc(N2C(=O)c3ccccc3NC2c2ccc(OC)c(CN3CCOCC3)c2)cc1 (stereo not drawn) | -0.152 (inactive)
CCOC(=O)c1ccc(N=C2SC(C(=O)NC)CC(=O)N2CCc2ccccc2)cc1 (stereo not drawn) | 0.234 (inactive)
Cc1cc(C)n(-c2nc(SCC(=O)N3CCCC3)c3c4c(sc3n2)CCCC4)n1 | 0.509 (inactive)
O=C(COC(=O)CNC(=O)c1ccco1)Nc1ccc(F)cc1 | 0.652 (inactive)
O=C1CCCCC1C(=O)c1ccccc1 (stereo not drawn) | 0.304 (inactive)
NS(=O)(=O)c1ccc(NC2=CC(c3ccc(F)cc3)N(c3ccc(S(N)(=O)=O)cc3)C2=O)cc1 (stereo not drawn) | -4.18 (inactive)
Cc1ccccc1Nc1c(-c2ccccc2)nc2ncccn12 | -0.0089 (inactive)
Cc1c(NC(=O)CN2C(=O)C(=O)N(Cc3ccccc3)C2=O)c(=O)n(-c2ccccc2)n1C | 0.0462 (inactive)
COC(=O)c1cccc(NS(C)(=O)=O)c1 | 0.136 (inactive)

SMILES | B-score of Tl+ flux slope (higher = more flux/activation; lower = inhibition)
COc1cccc(CNC(=O)CCN2C(=S)NC(C)(C)CC2C)c1 (stereo not drawn) | -1.19 (inactive)
O=C1c2ccccc2NC(c2ccc(-c3cccc(Cl)c3)o2)N1O (stereo not drawn) | 35 (active)
CNC(=O)/C(=C\C=C\c1ccccc1)NC(=O)c1ccc([N+](=O)[O-])cc1 | -6.01 (active)
O=C(NCc1ccco1)C1CCCN(S(=O)(=O)c2ccccc2)C1 (stereo not drawn) | -0.4 (inactive)
Cn1c(=O)cc(OCC(=O)N2CCN(c3ccccc3F)CC2)c2ccccc21 | -0.0376 (inactive)
Cc1ccc(-c2noc(CN3CCN(Cc4ccccc4)CC3)n2)cc1 | -2.45 (active)
CCC1(C)Cc2c(sc3[nH]c(=S)n(Cc4ccccc4)c(=O)c23)CO1 (stereo not drawn) | 35.8 (active)
CCOc1ccc(NC(=O)CN(C)CC(=O)Nc2cccc(Cl)c2C)cc1OCC | -5.58 (active)
COc1ccc(CNC(=O)C(Cc2ccccc2)n2cccc2)cc1 (stereo not drawn) | -2.15 (inactive)
COc1cc(SC#N)ccc1N=Cc1c(C)[nH]n(-c2ccc(C)cc2)c1=O | 0.0406 (inactive)
O=C(COc1ccccc1)N1CCc2ccccc2C1 | 0.0757 (inactive)
O=C(O)CSCc1nc2ccccc2s1 | 0.175 (inactive)
Nc1cccc(S(=O)(=O)Nc2ccc(SC(F)F)cc2)c1 | -0.199 (inactive)
Cc1ccc(NC(=S)N/N=C2/CCCc3c(C)cc(C)cc32)cc1 | 0.076 (inactive)
CCn1c(SCC(=O)N/N=C/c2ccccc2OCC(=O)O)nnc1-c1ccc(C(C)(C)C)cc1 | -0.932 (inactive)
COc1ccc(C(=O)NN(C)c2nc(-c3ccccc3)cc(C)c2S(C)(=O)=O)cc1 | -2.92 (active)
CNC(=S)NNC(=O)c1ccc(N(C)C)cc1 | 0.736 (inactive)
COC(=O)c1ccc(S(=O)(=O)N(CCO)Cc2ccccc2)n1C | 0.0796 (inactive)
Cc1nnc(SC(C(=O)Nc2cc(Cl)cc(Cl)c2)c2ccccc2)[nH]c1=O (stereo not drawn) | -4.12 (active)
NS(=O)(=O)c1ccc(NC(=S)NC(=O)c2cccnc2)cc1 | 1.98 (active)
Cc1sc2ncnc(Sc3nc4ccccc4s3)c2c1C | 2.96 (active)
O=C(CCn1c(=S)[nH]c2ccccc2c1=O)NCCCN1CCCC1=O | -0.0162 (inactive)
COc1ccc(-c2cn(-c3ccc(OC)cc3)c(=S)[nH]2)cc1 | 8.53 (active)
